miR-21 act: qHTS Assay for Modulators of miRNAs and/orActivators of miR-21; HeLa miR-21 FLuc reporter, luciferase, 48 h; Potency, µM (highest dose often 38.3 µM), hits mostly activators; 340,000 tested, under 10 active; AID 2288, 2010;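 note: miR-21 action dims this reporter so a rising signal means less miR-21 action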
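HeLa cells stably expressing CMV-driven firefly luciferase with a downstream miR-21 binding sequence, endogenously expressing miR-21, were treated with titrations (up to about 40uM final) for 48 hours at 37 degree Celsius. Luciferase luminescence was read after lysis.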
GALK inhibitor: qHTS Assay for Inhibitors of Human Galactokinase (GALK). actives 0.007% (n = 270,000). Purified GALK, Kinase-Glo residual ATP luminescence. Potency, µM (series often up to 57.5 µM), actives largely listed as inhibitors. P51570
Target sequence (P51570 whole entry, looked up): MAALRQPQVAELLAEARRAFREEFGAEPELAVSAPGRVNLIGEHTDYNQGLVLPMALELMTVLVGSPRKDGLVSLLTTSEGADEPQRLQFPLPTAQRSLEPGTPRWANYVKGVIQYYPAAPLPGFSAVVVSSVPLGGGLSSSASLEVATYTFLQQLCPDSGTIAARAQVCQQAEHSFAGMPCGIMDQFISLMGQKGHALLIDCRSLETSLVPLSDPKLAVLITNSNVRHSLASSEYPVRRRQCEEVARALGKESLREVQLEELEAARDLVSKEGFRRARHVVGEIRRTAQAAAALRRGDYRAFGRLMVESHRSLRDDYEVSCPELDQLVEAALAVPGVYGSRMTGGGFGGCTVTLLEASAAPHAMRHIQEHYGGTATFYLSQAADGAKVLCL
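Kinase-Glo Plus luminescence measured ATP left after a 1 h room-temperature reaction. The reaction used 5 nM GALK, 100 uM galactose and 35 uM ATP at pH 8.0 (20 mM HEPES, 5 mM MgCl2, 60 mM NaCl, 1 mM DTT, 0.01% BSA).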
A549 viability: Nrf2 qHTS screen for inhibitors: counterscreen for cytotoxicity; Potency, µM (top dose mostly 46 µM), actives largely listed as inhibitors; actives 0.16% (n = 390,000); A549 ARE-Fluc cells, CellTiter-Fluor viability, 18-24 h
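A549 ARE_Fluc cells in 5% FBS OPTI-MEM were exposed to compounds in concentration-response for 18-24 h at 37 deg C. Viability was read by CellTiter-Fluor fluorescence (Ex 405/Em 525) after 30 min, before the luciferase read.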
Nrf2 activator: qHTS of Nrf2 Activators; Potency, µM (highest dose often 46.1 µM), hits mostly activators; actives 0.31% (n = 410,000); AREc32 ARE-luciferase reporter (MCF7-derived line), luminescence, 24 h; note: nearly all actives have a fitted effect of over 65% in size
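AREc32 cells carrying an ARE-driven firefly luciferase, 1000 cells/well in OPTI-MEM with 5% FBS, dosed after overnight attachment and incubated 24 hr at 37 deg C. Steady-Glo luminescence read after 30 min at RT.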
Nrf2 block: Nrf2 qHTS screen for inhibitors; A549 ARE-Fluc reporter, luciferase luminescence, 18-24 h; Potency, µM (highest dose often 46 µM), actives largely listed as inhibitors; actives 2.1% (n = 360,000); note: nearly all actives have a fitted effect of over 60% in size
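A549 ARE_Fluc cells, 5000/well, 5% FBS OPTI-MEM; compounds in dose-response, 18-24 h at 37 °C/5% CO2; CellTiter-Fluor viability read (Ex 405/Em 525), then BugLite luciferase luminescence = Nrf2 activity.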
PI4K2A block: qHTS for small molecular inhibitors of PI4K2A. Phosphatidylinositol 4-kinase type 2-alpha (Homo sapiens), Q9BTU6. purified PI4K2A, ADP-Glo luminescence, 1 h; active compounds read low. activity change, negative = inhibition, % at 76.9 µM. actives 0.13% (n = 420,000). AID 1346378, 2018; in the data active = activity change below about -50%; inconclusive = mostly about -30% to -49%
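PI4K2A activity was measured by ADP-Glo luminescence: enzyme (4 ug/mL stock) and phosphatidylinositol (1.2 mM stock) in Tris pH 7.5/MgCl2/EGTA/Triton X-100 buffer were reacted with ATP (300 microM stock) for one hour at ambient temperature.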
A number is an active result; i = inactive; ? = inconclusive; nt = no result given; ! = a repeat was not active. A selection: hits, their analogues and other compounds. The true share with any hit is near 2.2%. Unless noted, calls come from the whole dose curve; as a rule, active = well fitted curve in the direction sought with a large enough effect; inconclusive = small, poorly fitted or top-dose-only effect, or another doubt; inactive = no such curve, though single readings can be large; an effect the other way counts as inactive or inconclusive.

SMILES	miR-21 act	GALK inhibitor	A549 viability	Nrf2 activator	Nrf2 block	PI4K2A block
Cc1ccc(N2CCN(C(=O)C3CCC(CNS(=O)(=O)c4ccc(Br)s4)CC3)CC2C)cc1 (stereo unspecified)	i	nt	i	i	9.2µM	i
COC(=O)C1=C(c2ccc3ccccc3c2)C[C@@H]2CC[C@H]1N2C	nt	nt	i	i	i	i
C[C@]12CC[C@H]3[C@@H](CCC4=CC(=O)CC[C@@H]43)[C@@H]1CC[C@@H]2OC(=O)CCC1CCCCC1	nt	nt	nt	nt	nt	i
CCCC1=Nc2cc(C(=O)NC3CCC(C)CC3)ccc2Sc2ccccc21 (stereo unspecified)	i	nt	i	i	i	i
COc1cccc2c1cc([N+](=O)[O-])c1c(C(=O)O)cc3c(c12)OCO3	nt	nt	?	i	12µM	i
CCC(OC(C)=O)C(CC(C)NC)(c1ccccc1)c1ccccc1 (stereo unspecified)	nt	nt	nt	nt	nt	i
Oc1ccc2c3c1O[C@H]1[C@@H](O)C=C[C@H]4[C@@H](C2)NCC[C@@]341	nt	nt	nt	nt	nt	i
COc1cccc(N2CCN(c3c4c(nc5nncn35)CCC4)CC2)c1	i	nt	i	i	16µM	i
Nc1ccccc1C(=O)OCC(O)CO (stereo unspecified)	nt	nt	nt	nt	nt	i
CCc1cccc(NC(=O)C2CCN(S(=O)(=O)c3ccc(Br)s3)CC2)c1	i	nt	i	i	?	i
O=C(c1ccc(N2CCCCCC2)c([N+](=O)[O-])c1)N1CCC2(CC1)OCCO2	i	i	?	i	23µM	i
CCOc1ccc(NC(=O)c2cc3c(C)nn(-c4ccccc4)c3s2)cc1	i	nt	i	i	?	i
N#Cc1cc2c(nc1SCC(=O)Nc1cccc(C(F)(F)F)c1)C1CCN2CC1	?	nt	i	i	21µM	i
CSc1ccc(CN2CCN(C(=O)COc3ccc(C)cc3)CC2)cc1	i	i	i	i	21µM!	i
N#Cc1cccc(NC(=O)CSc2nc3c(cc2C#N)N2CCC3CC2)c1	i	nt	i	i	?	i
COc1cc(CN2CCc3nc(N4CCN(c5ccccn5)CC4)ncc3C2)cc(OC)c1OC	?	nt	i	i	nt	i
COc1ccc2oc(=O)c(C(=O)NCCc3c(C)[nH]c4ccc(F)cc34)cc2c1	?	nt	i	i	i	i
Cn1nc(-c2ccc(OCC(=O)N3CCN(Cc4ccccc4)CC3)cc2)c2ccccc2c1=O	i	i	?	i	18µM	i
CCCC1=Nc2cc(C(=O)NCCc3ccc(OC)cc3OC)ccc2Sc2ccccc21	?	nt	i	i	18µM	i
CCO[C@H]1O[C@@H]2OC3(C)CC[C@H]4[C@H](C)CC[C@@H]([C@H]1C)[C@@]24OO3	nt	nt	nt	nt	nt	i
CCC1(O)C(=O)OCc2c1cc1n(c2=O)Cc2cc3c(N)cccc3nc2-1 (stereo unspecified)	nt	nt	?	i	0.82µM	i
CC(C)COP(=O)(OCC(C)C)C(Nc1ccccc1)c1ccccc1 (stereo unspecified)	i	i	i	i	?	i
COC(=O)C1=C(C(=O)OC)C2OC1c1cc3ccccc3cc12	nt	nt	i	i	21µM	i
C=CCc1cc(OC)c2c(c1)OCO2	nt	nt	i	i	i	i
O=C(c1ccc(Cl)cc1)c1cn(Cc2ccccc2)c2cc3c(cc2c1=O)OCCO3	i	nt	i	i	?	i
CC(C)C[C@H]1C(=O)N2CCC[C@H]2[C@]2(O)O[C@](NC(=O)C3C=C4c5cccc6[nH]c(Br)c(c56)C[C@H]4N(C)C3)(C(C)C)C(=O)N12 (stereo partly specified)	nt	nt	?	i	18µM	i
O=P(Oc1ccccc1)(Oc1ccccc1)C(Nc1ccccc1)c1ccccc1 (stereo unspecified)	i	i	i	i	21µM	i
Cc1ccc(-n2nc3c(=O)n(CC(=O)Nc4ccccc4F)nc(C)c3c2C)c(C)c1	i	nt	i	i	?	i
Cn1cccc1CN1CCN(C(=O)COc2ccccc2)CC1	i	i	i	i	i	i

Bioassay records from PubChem BioAssay.
